Inconclusive results are not listed. Calls of active or inactive are those of the source. How the source made its calls, unless noted: active means hit-call score of the fitted dose curve at least 0.9, where 1 is the maximum; inconclusive means response in the unintended direction; inactive means score below 0.9.

A short description of the first experiment: CCTE_Deisenroth_DEVTOX-GLR_legacy_CellCount: (Legacy) Viability Assessment in CCTE's DevTox GLR-Endo Assay, Deisenroth Lab (AID 2284331; active means hit-call score of the fitted dose curve at least 0.9, where 1 is the maximum; inactive means score below 0.9). The following applies: actives raise or lower the signal. The essentials:
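Seed RUES2-GLR 24 h; differentiate 48 h, dosing at 0 and 24 h; fix, stain nuclei; image 5 fields/well; count nuclei. Conc. 1 nM - 200 uM, single technical replicate, n=4 experiments; bidirectional fit vs 0.2% DMSO.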
For the compound `OB(O)O`, the compound was classed as inactive. `CC(C)(c1ccc(O)cc1)c1ccc(O)cc1`: the AC50 is 35.6 µM (active).

On to `CCCCC(CC)COC(=O)c1ccccc1C(=O)O` (configuration not stated), for which the AC50 was 112 µM (active).

Another experiment in a line: IUF_NPC1_cytotoxicity_72hr: Cytotoxicity Assessment at 72 hours in the Leibniz Research Institute for Environmental Medicine (IUF) Neural Progenitor Cell Proliferation Assay (NPC1) (AID 2284332).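 Further: rising LDH signal means more cytotoxicity.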
Conditions: not given
As to the method:
IUF_NPC1 is a cell-based, multiplexed assay that uses hNPC, a human primary neural progenitor cells, with measurements taken at 72 hours after chemical dosing in a 96-well plate. Human neural progenitor cells (hNPC) are generated from human fetal brain cortex at gestational week (GW) 16-19. Grown in suspension culture and under proliferative conditions (proliferation media and growth factors), these cells represent neural progenitor cell proliferation. In the NPC1 assay, hNPC's are exposed to the test compound for 72h. Cell proliferation is assessed as an increase in sphere area using automated phase contrast imaging and as incorporation of Bromodeoxyuridine (BrdU) during DNA synthesis using a luminescence-based cell proliferation ELISA. In parallel, the cell viability is assessed using an alamar blue viability assay and the cytotoxicity using a lactate dehydrogenase dependent membrane integrity assay.IUF_NPC1_cytotoxicity_72hr is one of 4 assay components measured from the IUF_NPC1 assay. It is designed to measure cytotoxicity at 72 hrs due to loss of membrane integrity. LDH measurements are performed from medium supernatants of each well and are based on the reduction of resazurin to resorufin measured as fluorescence signal (relative fluorescence unit) in a multiplate reader. Data from the IUF_NPC1_cytotoxicity_72hr component was analyzed at the endpoint IUF_NPC1_cytotoxicity_72hr in the positive analysis fitting direction relative to the dynamic range and baseline of activity. Using a type of viability reporter, gain-of-signal activity can be used to understand cytotoxicity effects.
After the cell expansion period, the cells are cultured for up to four weeks in which they are passaged every week. Between one to three days after passaging, depending on the size chosen for passaging, spheres at a size of 0.3 mm are used in the assay. For the assessment of neural progenitor cell proliferation, the spheres are plated in poly-Hema coated 96-well U-bottom plates filled with proliferation medium containing growth factors (EGF and FGF). One 0.25 - 0.35 mm big sphere is plated in the middle of each well. Within 3 days NPCs proliferate and grow in size. Cultivation during the test method is performed at 37C and 5% CO2 at a pH of 7.2-7.6. As a positive control, spheres are cultivated in the absence of growth factors (EGF and FGF), which dramatically reduces proliferation. Exposure starts on the plating day (day 0) and is continued over three days, without chemical renewal, until the experiment is terminated. The assay is terminated by the assessment of cell viability, cytotoxicity, and proliferation by BrdU. All endpoints are generated from the same experimental run and from each well/sphere in the 96-well plate.
In the case of `CSC(=O)c1cccc2nnsc12`, the compound was called inactive. Consider `C#CCOC(=O)[C@@H](C)Oc1ccc(Oc2ncc(Cl)cc2F)cc1`, for which the compound was classed as inactive. With `CCN(CC)C(=O)c1cccc(C)c1`, the outcome was inactive. Same read-out and setting: as for `Cc1nn(C)c(Oc2ccccc2)c1C=NOCc1ccc(C(=O)OC(C)(C)C)cc1`, the entry is “inactive”; as for `CC(C)(c1ccc(O)cc1)c1ccc(O)cc1`, “inactive”; as for `S=C(S)NCCNC(=S)S.[Mn+2].[S-]C([S-])=NCCN=C([S-])[S-].[Zn+2]`, “inactive”. Take `CCCN(CCC)C(=O)SCC`: the compound was called inactive.

`S=C([S-])NCCNC(=S)[S-].[Mn+2]`: the compound was called inactive. Same read-out and setting: next, `O=C(O)c1ccccc1`: “inactive”.
